Measured values reported in PubChem BioAssay (EPA / NIEHS).
Calls of active or inactive are those of the source. How the source made its calls: active means hit-call score of the fitted dose curve at least 0.9, where 1 is the maximum; inactive means score below 0.9.

read-out: Cytochrome P450 3A4 (Homo sapiens) (UniProt P08684); assay: LTEA_HepaRG_CYP3A4: Life Technologies and Expression Analysis (LTEA) Assay for CYP3A4 using HepaRG (AID 2283487); details: mRNA level, 48 h; actives raise or lower the signal
Procedure: LTEA_HepaRG is a cell based, multiplexed-readout assay that uses HepaRG, a human liver cell line, with measurements taken at 48 hours after chemical dosing on a 96-well plate.LTEA_HepaRG_CYP3A4 is one of 102 assay component(s) measured in the LTEA HepaRG cell culture assay. It is a marker of NR mediated metabolism.Data from the assay component LTEA_HepaRG_CYP3A4 was analyzed into 1 endpoint. This assay endpoint, LTEA_HepaRG_CYP3A4, was analyzed with bidirectional fitting relative to DMSO as the negative control and baseline of activity. Using a type of inducible reporter, measures of mRNA induction for gain or loss-of-signal activity can be used to understand regulation of transcription factor activity. To generalize the intended target to other relatable targets, this assay endpoint is annotated to the cyp intended target family, where the subfamily is xenobiotic metabolism.
A total of 1060 chemcials from the ToxCast library were tested in eight-point concentration-response experiments. Cell culture and cytotoxicity assays were conducted at Thermo Fisher Scientific's Custom Services facility (Madison, WI). A single lot of human HepaRG cells (Thermo Fisher Scientific, Frederick, MD) was used for the cell culture experiments. 96-well format collagen type I coated plates of human HepaRG cells were prepared using established methods. Briefly, cryopreserved HepaRG cells were thawed, plated at a density of approximately 100,000 cells/well in HepaRG Thaw, Plate, and General Purpose media (HPRG770, Thermo Fisher Scientific), and incubated for 48 hours. 0.5% DMSO was selected as vehicle control to balance the requisite need of DMSO in HepaRG cultures to maintain differentiation (for example, baseline metabolism, proportions of hepatocytes vs. cholangiocytes), while enabling further hepatic receptor pathway activation (for example, PXR and CAR) in response to chemical exposure. 48 hours after plating, the culture medium was replaced with HepaRG Serum-Free Incudtion Media. Cells were exposed to each test chemical in duplicate and maintained in CO2 incubators for another 48 hours. Chemical plates were thawed to room temperature and 200x concentrations of treatment groups were prepared. 8-point conentration-reponse curves were made with the highest exposure at 100 uM, followed by half-log dilutions, all in 0.5% DMSO. Each test plate contained variouse controls, induction positive controls (1mM phenobarbital), cytotoxicity positive controls ([…] aflatoxin B1), vehicle controls (0.5% DMSO), and total lysis controls (0.5% DMSO). Cell morphology images were taken using an Essen IncuCyte FLR automated microscope, with six 96-well plates imaged in about 24 minutes. Images were captured and exported and JPEG files. Spent culture media was transfered to black-well plates for the LDH assay, and remaining media was sorted at -80 C for later use. Cells were treated with RLT buffer and frozen until shipped for gene expression analysis. Total RNA was isolated from the cell suspension in 75 uL of Buffer RLT (Qiagen, Germantown, MD 20874) by Quintiles/Expression Analysis (Durham, NC) using a custom isolation procedure. Total RNA from each plate well was transferred to a preamplification plate. Fluidigm's 96.96 Dynamic ArrayTM (Fluidigm, Amsterdam, the Netherlands) technology was used for gene expression analyses by quantitative reverse transcription polymerase chain reaction (qRT-PCR, performed by Quintiles/Expression Analysis, Durham, NC)89. Standard TaqManTM Assays (Applied Biosystems/ThermoFisher Scientific, Foster City, CA) were used to assess the expression of 93 genes selected based on their selectivity and sensitivity to important hepatic receptors known to be modulated by environmental chemicals; importance in human hepatocyte functionality; and hepatotoxicity. […]

Cytochrome P450 3A4 (Homo sapiens), sequence (P08684 whole entry, looked up): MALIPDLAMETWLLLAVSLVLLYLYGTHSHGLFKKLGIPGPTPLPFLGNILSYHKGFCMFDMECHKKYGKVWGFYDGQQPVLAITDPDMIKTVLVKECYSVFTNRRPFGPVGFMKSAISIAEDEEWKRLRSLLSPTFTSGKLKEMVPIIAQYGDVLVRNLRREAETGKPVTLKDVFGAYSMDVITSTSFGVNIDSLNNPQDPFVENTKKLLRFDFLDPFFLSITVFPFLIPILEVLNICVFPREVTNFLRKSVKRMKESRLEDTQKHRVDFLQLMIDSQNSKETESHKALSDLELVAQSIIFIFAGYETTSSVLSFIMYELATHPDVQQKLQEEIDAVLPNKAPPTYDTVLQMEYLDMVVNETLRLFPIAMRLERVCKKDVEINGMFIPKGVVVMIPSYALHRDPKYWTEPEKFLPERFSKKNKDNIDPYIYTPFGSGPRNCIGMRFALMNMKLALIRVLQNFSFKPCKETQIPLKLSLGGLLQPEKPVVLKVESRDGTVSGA

Row | SMILES | outcome | AC50
1 | Cc1cccc([N+](=O)[O-])c1 | inactive | 
2 | Oc1ccc(Cl)cc1Cl | inactive | 
3 | Oc1c(Cl)c(Cl)c(Cl)c(Cl)c1Cl |  | 4.73 µM (active)
4 | CCC(C)(CC)c1cc(NC(=O)c2c(OC)cccc2OC)on1 |  | 0.541 µM (active)
5 | CCCCCCCCCC[N+](C)(C)CCCCCCCCCC |  | 63.1 µM (active)
6 | CN(C)c1nc(=O)n(C2CCCCC2)c(=O)n1C |  | 50 µM (active)
7 | CC(C)(O)C(=O)Nc1ccc([N+](=O)[O-])c(C(F)(F)F)c1 | inactive | 
8 | CCOP(=S)(OCC)SCSC(C)(C)C | inactive | 
9 | O=C(NC(=O)c1cc(F)c(F)cc1Cl)Nc1cc(F)ccc1N1CCC(C(=O)O)CC1 | inactive | 
10 | CC(c1ccc(O)cc1)(c1ccc(O)cc1)c1ccc(O)cc1 |  | 23.6 µM (active)
11 | CC#Cc1cc(C)nc(Nc2ccccc2)n1 |  | 28.2 µM (active)
12 | C[C@]12CCC(=O)C=C1CC[C@@H]1[C@@H]2CC[C@@]2(C)[C@H]1CC[C@]2(C)O | inactive | 
13 | CCCCCCCCOC(=O)c1ccccc1C(=O)OCCCCCCCC | inactive | 
14 | O=NN(c1ccccc1)c1ccccc1 | inactive | 
15 | C=CC(=O)NCNC(=O)C=C | inactive | 
16 | COc1ccc(O)c(C(C)(C)C)c1 |  | 66.4 µM (active)
17 | Cc1cc(O)ccc1Cl | inactive | 
18 | NS(=O)(=O)C(F)(F)C(F)(F)C(F)(F)C(F)(F)C(F)(F)C(F)(F)C(F)(F)C(F)(F)F |  | 10.7 µM (active)
19 | CCSC(=O)N(CC)C1CCCCC1 | inactive | 
20 | Cc1ccc(O)c(C)c1 | inactive | 

Row | SMILES | outcome | AC50
21 | ClC(Cl)=C(c1ccc(Cl)cc1)c1ccc(Cl)cc1 |  | 7.4 µM (active)
22 | CCOC(=O)C(O)(c1ccc(Cl)cc1)c1ccc(Cl)cc1 | inactive | 
23 | O=C(N[C@H]1CN2CCC1CC2)c1cc2ccoc2cn1 | inactive | 
24 | CCC(=O)O[C@H]1CC[C@H]2[C@@H]3CCC4=CC(=O)CC[C@]4(C)[C@H]3CC[C@]12C | inactive | 
25 | Cc1cc2c3c(c1)C(c1ccccc1)=N[C@@H](NC(=O)c1ccncc1)C(=O)N3CC2 |  | 3.86 µM (active)
26 | Cc1ccccc1[N+](=O)[O-] | inactive | 
27 | O=C(NC(=O)c1c(F)cccc1F)Nc1cc(Cl)c(OC(F)(F)C(F)F)c(Cl)c1 | inactive | 
28 | CCCCCCOC(=O)c1ccccc1C(=O)OCCCCCC | inactive | 
29 | CC(C)(c1ccccc1)c1ccc(O)cc1 | inactive | 
30 | CO/C=C(/C(=O)OC)c1ccccc1COc1cccc(C(F)(F)F)n1 |  | 8.05 µM (active)
31 | C[C@]12CCC(=O)C=C1CC[C@@H]1[C@@H]2CC[C@]2(C)C(=O)CC[C@@H]12 |  | 30.8 µM (active)
32 | Cc1ccccc1CO[C@@H]1C[C@@]2(C(C)C)CC[C@]1(C)O2 |  | 23.1 µM (active)
33 | Nc1ccc(-c2ccc(N)cc2)cc1 | inactive | 
34 | Nn1cnnc1 | inactive | 
35 | c1ccc(-c2ccccc2)cc1 | inactive | 
36 | Cc1ccccc1O | inactive | 
37 | CCC(C)(c1ccc(O)cc1)c1ccc(O)cc1 | inactive | 
38 | O=S(=O)(O)C(F)(F)C(F)(F)C(F)(F)C(F)(F)F | inactive | 
39 | O=C(O)C(F)(F)C(F)(F)C(F)(F)C(F)(F)C(F)(F)C(F)(F)C(F)(F)C(F)(F)F |  | 81.7 µM (active)
40 | CCCN(CCC)N=O | inactive | 
